Source: the supplement of paper PMC6555819

tested on: RARb:RXRa (NR concentration 270 nM, RXRa partner concentration 90 nM); experiment: PBM binding z-score (relative to random genomic background probes); higher = stronger binding; sequences stand for … in GC…GCGATTGACAGCGTAGAATGAAGG
Summary of the method: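 Binding z-scores take random background probes as their reference. They come from custom Agilent 4×180K protein-binding microarrays incubated 1 h with ligand-free nuclear receptor dimers, with antibodies against each partner (one per run) detecting binding. Scanned fluorescence was regression-normalized.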

| Sequence | PBM binding z-score |
| --- | --- |
| CCTAGCAGGCCAGGGTCACTCATGCATTTCGCTT | 2.38 |
| CAAACTAGGTCAAGAGGTCATAGTCCGCTTCCCG | 5.19 |
| ATCTCTAGGTAAGAGTCAGTTCAGTGAAGAACGC | 0.454 |
| GGAACGAGGGCGAGTTGATAGCAGAGTTTGATGG | 0.356 |
| CGTCAATGTTCAAGGTAACGTAACAGAAAGCAGC | 0.375 |
| CCTACTGGGCCAAGGGCATTGATCAGTCAAAGCA | 0.896 |
| ATATGTCGGTTATCGGGTCATTCAGTTTGCGCAT | 2.11 |
| GCTAGCAGGCCATTTGGGTCACTCAGTGACGGGC | 1.44 |
| CATTACGGGTCAAGGTTATAGCACGGGTGGTACG | 4.43 |
| TCTCGGAGGACACGAAAGGTCATAGCTCGACATC | 4.26 |
| CCGGACAGGTGAAAGGTAACTCAGTCTGGTACGC | 1.46 |
| CCAGACAGGTGAGAAGGTAACTTAGCCTCGATTA | 0.689 |
| TCGAGTAGGTTAGTCGGGGCATTCAACCAACATA | 0.517 |
| CCTTGCAGGCCAATCTGGGTCACTCAAGGCTTGA | 1.53 |
| CTCGAAAGGTCGGTTGAGGTGAGTACACGGATAA | 3.15 |
| CCTGCTAGGTCGATGGTCAGCTAAAGCAGCTCGC | 1.03 |
| CCTCGGAGGACAGAAGGTCAGGGCTGTCCGCTTT | 3.47 |
| CCTACTGGGCCAAGGTCAATGATCAGTCAAAGCA | 3.27 |
